# Shown are actives, neighbours in structure and some others; about 7.5% of the full set was active somewhere.
# Rab9 promoter act: qHTS Assay for Rab9 Promoter Activators | 320,000 tested, 2.8% active | AID 485297, 2010 | Potency, µM (highest dose often 9.22 µM), usual class: activators | Huh7 Rab9 promoter-luciferase reporter, luminescence, 24 h; further: nearly all actives have a fitted effect of over 60% in size
#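 Promoter activation is measured as luciferase luminescence in Huh7 cells stably transfected with a Rab9 promoter–luciferase construct, following 24 h compound exposure at 37 °C and 10 min reagent incubation at ambient temperature.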
# NPC1 promoter act: qHTS Assay for NPC1 Promoter Activators | Huh7 NPC1 promoter luciferase reporter, 24 h | Potency, µM (titrated, usually from 9.22 µM), hits mostly activators | 320,000 tested, 2.4% active | AID 485313, 2010; further: nearly all actives have a fitted effect of over 60% in size
#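 Quantitative HTS used a cell-based reporter: Huh7 cells stably bearing the NPC1 promoter upstream of luciferase were treated with compounds for 24 h, and promoter activation was read as luminescence.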
# FLuc modulator: qHTS profiling assay for firefly luciferase inhibitor/activator using purifed enzyme and Km concentrations of substrates (counterscreen for miR-21 project); purified FLuc, Km substrates, luminescence inhibition; Potency, µM (series often up to 57.5 µM), most hits filed as inhibitors; 360,000 tested, 6.9% active; AID 588342, 2011; further: nearly all actives have a fitted effect of over 55% in size
# Target sequence (P08659 whole entry, looked up): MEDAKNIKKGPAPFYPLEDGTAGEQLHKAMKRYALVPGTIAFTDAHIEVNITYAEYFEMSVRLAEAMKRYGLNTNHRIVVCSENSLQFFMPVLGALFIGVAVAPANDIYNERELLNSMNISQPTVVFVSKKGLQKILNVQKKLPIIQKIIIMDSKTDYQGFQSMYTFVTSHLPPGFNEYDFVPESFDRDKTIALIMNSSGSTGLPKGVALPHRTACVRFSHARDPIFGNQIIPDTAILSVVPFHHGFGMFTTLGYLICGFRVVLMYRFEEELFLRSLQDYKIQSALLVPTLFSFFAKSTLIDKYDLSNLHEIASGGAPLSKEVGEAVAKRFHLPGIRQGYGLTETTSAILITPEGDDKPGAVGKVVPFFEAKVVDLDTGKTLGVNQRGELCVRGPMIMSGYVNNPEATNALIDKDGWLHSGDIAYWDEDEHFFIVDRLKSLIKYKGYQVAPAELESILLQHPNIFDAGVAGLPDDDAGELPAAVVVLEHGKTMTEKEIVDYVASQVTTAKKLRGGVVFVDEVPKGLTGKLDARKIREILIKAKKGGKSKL
#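 Purified P. pyralis luciferase, 10 nM final, with Km-level 10 uM D-luciferin and 10 uM ATP in 50 mM Tris acetate pH 7.5, 10 mM Mg acetate, 0.01% Tween-20, 0.05% BSA; 6-point qHTS titration about 60 µM downward; luminescence read.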
# SMN2 splice enh: qHTS Assay for Enhancers of SMN2 Splice Variant Expression; HEK293 SMN2-luciferase splicing reporter, luminescence, 30-36 h; Potency, µM (doses to about 46.1 µM), actives largely listed as activators; AID 1458, 2008; 210,000 tested, 2.8% active; further: nearly all actives have a fitted effect of over 55% in size
#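 HEK293 cells carry an SMN2 […]–luciferase reporter in which exon 7 inclusion puts luciferase in frame. Cells were plated 10-12 h before compound addition, then incubated 30-36 h at 37C. ONE-Glo luminescence was read; sodium butyrate at 4.5 mM final served as control.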
# ELG1 genotoxic: qHTS screen for small molecules that induce genotoxicity in human embryonic kidney (HEK293T) cells expressing luciferase-tagged ELG1. HEK293T ELG1-luciferase reporter, luminescence, 16 h. Potency, µM (titrated, usually from 46 µM), usual class: activators. 330,000 tested, 1.3% active. AID 504466, 2011; further: nearly all actives have a fitted effect of over 60% in size
#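 Quantitative HTS format in 1536-well plates. HEK293T ELG1-luciferase reporter cells receive test compound and are incubated 16 hr at 37 °C, 5% CO2; ONE-Glo added, 30 min room temperature, then luminescence read.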
# Hits are given with their value; i = inactive; ? = inconclusive; nt = not tested or not shown; [ ] = remark or other dose. The call rests on the fitted dose curve; in most records, active means well fitted curve in the direction sought with a large enough effect; inconclusive means small, poorly fitted or top-dose-only effect, or another doubt; inactive means no such curve, though single readings can be large; an effect the other way counts as inactive or inconclusive.
SMILES,Rab9 promoter act,NPC1 promoter act,FLuc modulator,SMN2 splice enh,ELG1 genotoxic
Cc1ccc(S(=O)(=O)NNc2ccccc2)c(C)c1,i,i,i,i[1.84 µM],i
COc1ccc(/C=C/C(=O)Nc2cccc(C(C)=O)c2)cc1,?,?,0.95µM,11µM,i
CC(Sc1nnc(C(C)Oc2ccccc2F)o1)C(=O)NCc1ccc2c(c1)OCO2 (configuration not stated),i,i,i,nt,i
CS(=O)(=O)c1ccc2nc(NC(=O)c3ccccc3Cl)sc2c1,i,i,17µM,nt,i
O=C(NCc1ccco1)c1noc2c1CCCC2,i,i,i,i,i
Clc1ccc2oc(-c3ccccc3)nc2c1,i,i,2.4µM,?,?
Nc1nc2ccccc2n1/N=C/c1ccc([N+](=O)[O-])s1,i,i,i,i,i
CCn1c(NC(=O)c2ccccc2)nc2ccccc21,?,i,17µM,nt,i
Cc1ccc2c(c1)N(C(=O)NC1CCCCC1)C(C)(C)CC2C (configuration not stated),i,i,i,i,i
NNC(=O)CNC(=O)c1ccccc1F,i,i,i,i,i
Cc1cccc(C(=O)NNC2=CC(=O)CC(C)(C)C2)c1O,?,i,10.7µM,nt,?
O=C(Nc1ccc(F)c(Cl)c1)c1cc(S(=O)(=O)N2CCCc3ccccc32)ccc1F,nt,nt,12µM,nt,nt
O=C1NC(=S)S/C1=C\c1ccc2ccccc2c1,?,i,9.53µM,nt,i
Cc1ccc2c(c1)sc(=NC(=O)C1CC1)n2C,3.55µM,2.51µM,8.49µM,nt,?
COc1ccc2nc(NC(=O)CSc3nnc(C)n3N)sc2c1,0.5µM,1.6µM,3µM,nt,7.3µM
CC1=NC(=O)C(N=Nc2cccc(O)c2)N1c1ccccc1 (configuration not stated),i,i,6.7µM,i,15µM
O=C(COC(=O)c1cccc(O)c1)Nc1nnc(-c2ccccc2)o1,i,i,i,nt,i
O=C(Nc1ccc(F)cc1)c1ccc(CSc2ccc(Cl)cc2)o1,i,i,?,nt,i
COC/C=C/C1=CC2=CC(=O)C(C)(OC(=O)c3ccc(Cl)nc3)C(=O)C2=CO1 (configuration not stated),nt,nt,nt,i,nt
O=C(O)COc1ccc(/C=N/NC(=O)/C(=C/C=C/c2ccccc2)NC(=O)c2ccccc2)cc1,i,i,21µM,nt,i
COc1ccc(S(=O)(=O)Nc2cc(C)ccn2)cc1,i,i,i,i,i
CNc1ccc(/C=C2\CSc3ccccc3C2=O)cc1[N+](=O)[O-],i,i,0.76µM,i,?
CCn1c(SCC(=O)N/N=C/c2ccc(OC)c(OC)c2)nc2ccccc21,i,i,17µM,i,i
Cc1ccc(N2C(=O)C3C(C2=O)C2C=CC3C23CC3)cc1 (configuration not stated),i,i,11µM,i,i
N#Cc1ccsc1NC(=O)C1CCN(C(=O)c2ccc(Cl)cc2)CC1,i,i,i,nt,i
SMILES,Rab9 promoter act,NPC1 promoter act,FLuc modulator,SMN2 splice enh,ELG1 genotoxic
Cc1cccc(CNC(=O)CCCN2C(=O)c3cccnc3Oc3ccccc32)c1,nt,nt,i,nt,nt
CCSc1ccc(/C(N)=N/OC(=O)c2cccs2)cn1,?,?,6µM,nt,13µM
COC(=O)c1sccc1-c1ccc(C(=O)Nc2ccccc2)o1,2.24µM,3.55µM,7.57µM,?,?
Cc1cc(C(=O)Nc2ccc(C)c(C)c2)n(-c2ccccc2)n1,i,i,i,nt,i
O=C(O)c1cc(Cl)cc(Cc2cc(Cl)cc(C(=O)O)c2O)c1O,nt,nt,nt,i[9.22 µM],nt
COc1ccc(-c2cc(C(=O)Nc3ccccc3)on2)cc1,i,i,0.54µM,?,?
COc1ccc(NC(=O)c2nc3nc(C)cc(C(F)F)n3n2)c(C)c1,nt,nt,i,i,nt
COc1ccc2nc(NC(=O)CN3CCOCC3)sc2c1,i,i,?,i,?
COc1ccc(C(=O)n2c(SC)nc3cc4c(cc32)OCCO4)cc1,i,i,19µM,i,?
O=C(N/N=C/c1c[nH]c2ccccc12)c1cccs1,?,?,9.53µM,nt,23.1µM
CC(=O)c1ccc(NC(=O)COCc2cc(-c3ccco3)on2)cc1,nt,nt,i,nt,nt
CCS(=O)(=O)N1Cc2ccccc2CC1C(=O)Nc1nc2ccccc2[nH]1 (configuration not stated),i,i,15µM,?,?
O=C(Nc1cccc(Cl)c1)c1ccccc1,?,?,13µM,nt,16µM
COC(=O)c1ccc(N2NC(=O)/C(=C/c3ccc(OC)c(OC)c3)C2=O)cc1,i,i,?,nt,i
CC(CCC(=O)O)C1CCC2C3C(=O)CC4CC(=O)CC[C@@]4(C)C3CC(=O)[C@]12C (some centres not stated),nt,nt,nt,i,nt
COc1cc(C2CC(=O)Nc3cc4c(cc32)OCCO4)cc(OC)c1O (configuration not stated),nt,nt,i,i,nt
Clc1ccc(-c2nnc(-c3ccc(Br)o3)o2)c(Cl)c1,?,1.6µM,3µM,?,9.2µM
O=C(NCCSCc1c(F)cccc1Cl)c1ccc(CN2CCOCC2)cc1,2.51µM,i,i,i,i
O=C(CNC(=O)c1ccc(Cl)cc1Cl)OCCCn1c(=O)[nH]c2ccccc21,i,i,i,nt,i
COc1cc(Cl)ccc1OCc1cc(C(=O)N(C)C2CCOC2)no1 (configuration not stated),i,?,?,nt,?
Cc1cc(N(C)C)ccc1N=Nc1ccc2ncccc2c1,0.89µM,3.2µM,0.43µM,nt,4.6µM
Cc1ccc(-c2cc(C(=O)N/N=C/c3c[nH]c4ccccc34)n[nH]2)o1,i,i,11µM,i,i
CCOc1ccc(NC(=O)N2CCC(c3ccc(C)cc3)C2)cc1 (configuration not stated),i,i,i,i,i
Cc1ccc(CN2CCSc3ccc(C(=O)Nc4ccc(C)cc4)cc32)cc1,nt,nt,21µM,?,nt
O=C(OCc1nnc(-c2ccccc2)o1)c1cc(S(=O)(=O)N2CCOCC2)c(Cl)cc1Cl,i,i,i,?,18µM
SMILES,Rab9 promoter act,NPC1 promoter act,FLuc modulator,SMN2 splice enh,ELG1 genotoxic
Cc1snc(SCC(=O)c2ccc(F)cc2)c1C#N,2.8µM,?,?,i,i
CCN1CCN(C(=O)c2cc(-c3ccco3)nc3ccccc23)CC1,i,i,?,nt,i
O=C(Nc1ccc(C(=O)O)cc1)/C(=C\C=C\c1ccccc1)NC(=O)c1ccccc1Br,3.16µM,2µM,0.169µM,nt,i
CN1/C(=C\C=C2/SC(=S)N(CC(=O)O)C2=O)C(C)(C)c2ccccc21,i,i,17µM,i,i
CCc1ccc(Nc2nnc(SCC(=O)NCCN3C(=O)CSC3=O)s2)cc1,?,i,1.9µM,11.2µM,?
O=C(N/N=C/c1ccncc1)c1ccc(OCc2ccccc2)cc1,i,i,i,nt,i

# Compound activity deposited in PubChem BioAssay by National Center for Advancing Translational Sciences (NCATS).
